Compound activity (PubChem BioAssay)
HP1b binding inh: inhibitors of HP1-beta chromodomain binding to methylated histone tails; P83916; Potency, µM (top dose mostly 114 µM), usual class: inhibitors; AID 540317; AlphaScreen HP1-beta / biotin-H3K9me3 peptide binding; hit rate 0.56% among 390,000; also: nearly all actives have a fitted effect of over 70% in size
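AlphaScreen: HP1-beta (50 nM) preformed 30 min with biotin-H3(1-18)K9me3 peptide (50 nM) in PBS pH 7.4, 0.01% Tween-20. Compound added for 30 min at RT, then streptavidin donor/nickel chelate acceptor beads (10 ug/mL) for 30 min.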
JMJD2A Tudor inh: JMJD2A Tudor domain (human) inhibition; hit rate 4.4% among 390,000; Potency, µM (highest dose often 114 µM), most hits filed as inhibitors; AID 504339; AlphaScreen JMJD2A-Tudor / H3K4me3 peptide binding; O75164; also: nearly all actives have a fitted effect of over 50% in size
G9a block: blocks human histone lysine methyltransferase G9a; hit rate 8.8% among 350,000; Potency, µM (highest dose often 102 µM), most hits filed as inhibitors; Q96KQ7; AID 504332; G9a H3K9 monomethylation, AlphaScreen, 2 h; also: nearly all actives have a fitted effect of over 75% in size
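Readings reflect AlphaScreen signal from monomethyl-H3K9 antibody detection. HMT at 20 nM; substrate b-H3K9 500 nM; cofactor SAM 20 uM; 2 h RT reaction; compounds tested as titrations in qHTS with 15 min preincubation.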
BAZ2B inh: inhibitors of human BAZ2B bromodomain | AID 504333 | AlphaScreen BAZ2B-H3K14Ac peptide displacement | Potency, µM (top dose mostly 114 µM), actives largely listed as inhibitors | Q9UIF8 | hit rate 4.4% among 360,000; also: nearly all actives have a fitted effect of over 60% in size
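BAZ2B (50 nM) with biotin-H3(5-23)K14Ac peptide (50 nM) in PBS pH 7.4, 0.01% Tween-20, preformed 30 min, then compound 30 min at room temperature; top concentration 110uM. AlphaScreen streptavidin donor/nickel chelate acceptor beads (10 ug/mL final), 20 min dark, signal read.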
Sfp inh: Sfp phosphopantetheinyl transferase inhibition; Q9F4F7; Biochemical Sfp PPTase activity, qHTS; hit rate 3.5% among 310,000; Potency, µM, usual class: inhibitors;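 also: the enzyme is Sfp with the accession as filed and its product quenches rhodamine fluorescence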
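Fluorescence-quenching assay: 15 nM Sfp-PPTase preincubated 15 min at room temperature with compound, then 5 uM rhodamine-CoA and 12.5 uM BHQ-2-labelled YbbR peptide added. Fluorescence (ex 525/em 598 nm) read at start and after 30 min; difference gives rate.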
L3MBTL1 block: L3MBTL1 (human) inhibition. AID 485360. Q9Y468. AlphaScreen L3MBTL1–H3K9me1 peptide binding. hit rate 0.66% among 230,000. Potency, µM (series often up to 57.1 µM), usual class: inhibitors; also: nearly all actives have a fitted effect of over 60% in size
Target sequence (Q9Y468 whole entry, looked up): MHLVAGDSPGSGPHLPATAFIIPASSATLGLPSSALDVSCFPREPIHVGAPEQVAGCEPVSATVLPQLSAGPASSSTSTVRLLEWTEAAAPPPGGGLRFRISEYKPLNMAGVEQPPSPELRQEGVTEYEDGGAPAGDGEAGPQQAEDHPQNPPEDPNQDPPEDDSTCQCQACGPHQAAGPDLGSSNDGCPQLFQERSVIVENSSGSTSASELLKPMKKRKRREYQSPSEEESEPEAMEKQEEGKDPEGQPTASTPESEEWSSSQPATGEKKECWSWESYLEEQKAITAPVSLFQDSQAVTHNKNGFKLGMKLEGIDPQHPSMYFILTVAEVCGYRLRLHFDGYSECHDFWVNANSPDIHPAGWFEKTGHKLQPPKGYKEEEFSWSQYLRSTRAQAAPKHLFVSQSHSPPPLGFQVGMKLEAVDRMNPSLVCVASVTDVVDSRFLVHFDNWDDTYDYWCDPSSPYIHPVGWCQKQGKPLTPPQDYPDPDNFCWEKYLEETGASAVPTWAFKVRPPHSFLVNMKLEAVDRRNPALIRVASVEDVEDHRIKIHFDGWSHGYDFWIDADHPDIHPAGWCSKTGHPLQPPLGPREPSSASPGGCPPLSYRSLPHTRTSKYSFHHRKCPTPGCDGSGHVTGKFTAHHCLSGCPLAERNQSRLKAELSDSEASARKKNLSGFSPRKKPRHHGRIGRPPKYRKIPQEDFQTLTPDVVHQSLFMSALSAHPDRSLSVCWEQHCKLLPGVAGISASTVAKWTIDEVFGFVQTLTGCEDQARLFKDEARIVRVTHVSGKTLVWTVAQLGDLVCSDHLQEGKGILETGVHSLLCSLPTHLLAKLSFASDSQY
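L3MBTL1 (50 nM) pre-complexed 30 min with biotinylated H3(1-15)K9me1 peptide (75 nM), then compounds added for 30 min at room temperature; AlphaScreen streptavidin donor/nickel chelate acceptor beads (10 ug/mL final) read after 30 min dark incubation.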
Hits are given with their value; . = inactive; ? = inconclusive; / = no result given; [ ] = another dose, or the depositor's remark. In the library only some 12% were active in any assay of this set; here they are far more common. Calls follow the shape of the dose curve; as a rule, active = well fitted curve in the direction sought with a large enough effect; inconclusive = small, poorly fitted or top-dose-only effect, or another doubt; inactive = no such curve, though single readings can be large; an effect the other way counts as inactive or inconclusive.

SMILES	HP1b binding inh	JMJD2A Tudor inh	G9a block	BAZ2B inh	Sfp inh	L3MBTL1 block
O=C(Nc1ccccc1C(=O)N1CCCCC1)NC1CCCCC1	.	79µM	/	.	.	.
N#Cc1nc(-c2ccccc2Cl)oc1NCc1ccco1	.	?	?	50µM	.	.
CCOc1ccc(-n2c(C)nc(O)c2N=Nc2ccccc2)cc1	.	?	1.4µM	?	.	/
COc1cc(C(=O)OCC(=O)N2CCOCC2)c([N+](=O)[O-])cc1OC	.	.	?	.	.	/
O=c1c(CN2CCN(c3ccccn3)CC2)coc2ccccc12	?	22.4µM	?	79.4µM	.	.
Cc1ccc(C(C)C)cc1OCC(=O)N1CCN(C(=O)c2ccco2)CC1	.	.	.[0.501 µM]	.	/	.
COc1ccc(N(C(=O)c2ccncc2)S(=O)(=O)c2ccc(F)cc2)cc1	/	/	.	.	.	/
CCN(CC)S(=O)(=O)N1CCC(C(=O)NCc2ccco2)CC1	.	.	.	.	.	/
C=CCSc1nc2sc3c(c2c(=O)[nH]1)CC(C)(C)OC3	.	.	/	/	/	/
COc1ccc(CNC(=O)CCS(=O)(=O)c2ccc3c(c2)CC(C)N3C(=O)C2CC2)cc1 (stereo not drawn)	.	.	.	.	.	/
CCOc1ccc(C(=O)OCc2cc(=O)n3nc(C4CCCCC4)sc3n2)cc1	.	.	.	.	/	/
COCCn1c(SCCN2CCOCC2)nc2c1c(=O)[nH]c(=O)n2C	.	.	11µM	.	13µM	/
Cc1cc(Br)ccc1SCC(=O)OCC(=O)NC(C)c1ccccc1 (stereo not drawn)	.	.	40µM	.	.	.
O=C(Nc1nnc(C2=COCCO2)o1)c1ccc([N+](=O)[O-])cc1	.	50µM	?	35µM	.	/
CCn1cc(S(=O)(=O)c2ccc(Cl)cc2)c(=O)c2cc(F)c(N3CCOCC3)cc21	.	.	.	.	/	/
O=S(=O)(c1ccc2c(c1)OCCO2)N1CCN(S(=O)(=O)c2ccccc2OC(F)(F)F)CC1	/	.	/	/	/	/
S=C(Nc1ccc(Oc2ccccc2)cc1)Nc1cccnc1	.	?	.[0.501 µM]	.	.	.[2.29 µM]
Cc1ccc(Cl)cc1NC(=O)CSc1sc2c(O)cc(=O)[nH]c2c1C#N	.	.	.	.	?	/
CN(C)/C=N/c1c(C#N)cnn1-c1ccc(F)c(Cl)c1	/	/	/	/	.	/
CCCCN1C(=O)c2[nH]nc(-c3ccccc3O)c2C1c1ccc(C(C)(C)C)cc1 (stereo not drawn)	.	.	.	.	/	/
O=C(Nc1ccccc1C(F)(F)F)N1CCC2(CC1)Oc1ccccc1C(=O)N2Cc1ccccc1F	.	.	.	.	/	/
COC(=O)NNC(=S)Nc1cc(OC)ccc1OC	.	?	45µM	?	?	/
CN(C)S(=O)(=O)c1ccc(SCC(=O)Nc2ccc3c(c2)OCCO3)nc1	.	.	40µM	.	/	.
Cc1ccc(/C=C/C(=O)OCC(=O)N2CC(=O)Nc3ccccc32)o1	.	56µM	50µM	?	.	/
O=C(NCC1CCCCC1)C1(CC2CC(c3ccc(Cl)cc3)=NO2)CCNCC1 (stereo not drawn)	.	.	45µM	.	.	.
SMILES	HP1b binding inh	JMJD2A Tudor inh	G9a block	BAZ2B inh	Sfp inh	L3MBTL1 block
O=C(O)c1c(Cl)c(Cl)c(Cl)c(Cl)c1-c1c2cc(I)c(=O)c(I)c-2oc2c(I)c(O)c(I)cc12	/	/	1.8µM	/	14µM	/
CCS(=O)(=O)Nc1c(C(=O)OC)[nH]c2ccccc12	.	.	.	.	.	.
Cc1c(C#N)c(O)n(C)c(=O)c1N=Nc1ccc(S(N)(=O)=O)cc1	.	.	.	.	.	/
O=C(CSc1nc2c([nH]c3ccccc32)c(=O)n1-c1cccc(Cl)c1)N1CCCC1	.	.	.	.	/	/
CCOC(=O)c1c(NC(=O)c2ccc(Br)cc2)sc2c1CCCC2	?	.	10µM	.	/	/
CN(C)S(=O)(=O)c1ccc(N2CCCC2)c(C(=O)NCC2CCCCC2)c1	.	.	.	.	?	.
COc1cc(/C=N/Nc2nc(=O)[nH]nc2C)cc([N+](=O)[O-])c1O	.	.	.	.	56µM	.
CCOC(=O)c1sc(N)c(C(=O)OC)c1C	.	.	.	.	.	.
O=C1/C(=C\c2ccco2)NC(=S)N1c1ccccc1	?	56.2µM	/	.	.	.
O=C1OCCN/C1=C\C(=O)c1ccc(Cl)cc1	.	?	56µM	.	.	.
COc1ccc2sc(N(CCN(C)C)C(=O)/C=C/c3cccs3)nc2c1	.	?	?	/	?	/
CC1=C(C(=O)Nc2ccccc2)C2(CCCCC2)C(C#N)=C(S)N1	.	.	7.94µM	.	31.6µM	/
CCOc1cc(S(=O)(=O)NCCCN2CCOCC2)ccc1F	.	.	.	.	.	/
CN(C)CCNC(=O)/C(=C/c1ccc(-c2ccc(Cl)cc2Cl)o1)NC(=O)c1ccccc1	.	?	?	.	40µM	.
COc1ccc(NC(=O)CSc2ncnc3sc(C)cc23)cc1	.	.	.	.	.	/
CCCCn1c(N)c(N(CCOC)C(=O)c2ccc(-c3ccc(C(C)=O)cc3)o2)c(=O)[nH]c1=O	.	?	13µM	71µM	/	.
O=C1/C(=C\c2cccnc2)CCc2ccccc21	.	.	.	.	.	.
COc1ccc(Nc2cc(C(=O)NCc3cccnc3)c3ccccc3n2)c(OC)c1	/	/	45µM	?	.	/
Cc1cc(NS(=O)(=O)c2ccc(NC(=O)CSc3nc4ncc(Cl)cc4[nH]3)cc2)nc(C)n1	.	.	45µM	.	.	.
CCn1cnc2cc(NCc3cccs3)ccc21	.	.	45µM	?	.	.
CC1NC(C(=O)O)Cc2c1[nH]c1ccccc21 (stereo not drawn)	/	/	.	/	.	/
Cc1cc(C(=O)N2CCN(c3ccc(F)cc3)CC2)c2c(C)nn(-c3cccc(Cl)c3C)c2n1	.	.	.	.	/	/
CSc1nsc(/C=C/Nc2ccc(C(=O)O)cc2)c1C#N	?	?	13µM	40µM	.	.
